Laboratory results as given in PubChem BioAssay.
Where “and” joins values, the source holds several entries; their conditions need not be identical. Equal entries are not always repeated. Calls of active or inactive are those of the source.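 Rule for the calls, unless noted: active = normalized viability below 100% at a tested concentration; inactive = the rest.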

Tests used:
[1] = P. berghei load reduction in hepatocytes – cell-based, HepG2, luciferase luminescence, HepG2 viability, primary screen (AID 624349; in the data active = parasite load remaining mostly below about 12%, no sharp cut-off; inactive = mostly above about 10%;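 note: 100% = mean of DMSO negative control wells on the same plate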); settings: P. berghei liver stage in HepG2, luciferase luminescence, concentration not given here; parasite load remaining: stronger effect = lower value; viability: measured here: HepG2 viability without parasites
[2] = signal quenchers or enhancers, Cy5 substrate/SSB – biochemical, NIH Clinical Collection, E. coli SSB, artefact control for HCV NS3 helicase inhibitor project (AID 743268; call rule not given here); settings: Cy5-oligo bound E. coli SSB, fluorescence interference
[3] = test system: Hepatitis C virus NS3 helicase; assay: blockers of NS3h binding to DNA – biochemical, fluorescence polarization, NIH Clinical Collection, primary screen (AID 743270; call rule not given here); settings: NS3 helicase binding to Cy5-dT15 DNA, stronger effect = higher value, concentration not given here
[4] = biological target: Single-stranded DNA-binding protein (Escherichia coli (strain K12)) (UniProt P0AGE0); assay: SSB-ssDNA binding inhibitors – biochemical, fluorescence polarization, NIH Clinical Collection, counter-screen for HCV NS3 helicase inhibitor project (AID 743271; in the data active = inhibition above about 28%); settings: E. coli SSB-DNA binding, stronger effect = higher value, concentration not given here
[5] = compounds distorting NS3 helicase fluorescence signal – biochemical, NIH Clinical Collection, artefact control for HCV NS3 helicase inhibitor project (AID 743272; call rule not given here;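 note: HCV NS3 helicase with a Cy5 labelled single stranded DNA probe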); settings: fluorescence interference counterscreen, HCV NS3 helicase assay; stronger effect = lower value
[6] = modulation of C. elegans fzo-1 (AID 1259413; call rule not given here;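 note: fzo-1 mutant C. elegans worms in liquid wells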); settings: C. elegans fzo-1 modulator screen, mean read-out; stronger effect = higher value
[7] = EMT-state selective cytotoxicity in co-culture – imaging, PC-3E GFP, TEM4-18 mCherry, primary screen (AID 1345086;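 active = compounds killing one labelled cell type while sparing the other, by normalised counts and ratio limits, not self-fluorescent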;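 note: cells exposed to compound for 72 h before imaging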;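 for red/green cell ratio (normalised): normalised mesenchymal count divided by normalised epithelial count so high means epithelial killing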); settings: PC-3E GFP / TEM4-18 mCherry co-culture, imaging cell counts, at 1 µM
[8] = MELAS cybrid and Rieske KO viability enhancers – cell-based, MELAS cybrids, Rieske KO mouse fibroblasts, CellTiter-Glo, primary screen (AID 1508586;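 active = mean z-score across replicates of 1.96 or higher in either the MELAS or the Rieske mutant cell line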;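 note: z relative to plate mean and SD of compound and empty wells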); settings: low glucose
[9] = drug combination growth inhibition, ovarian cancer – cell-based, oncology-focused library, rucaparib conditional, profiling panel (AID 1508598); settings: patient-derived ovarian cancer cells, CellTiter-Glo viability, 144 h, stronger effect = lower value
F380Y = assay: BK channel mutant inhibitors and activators – cell-based, U2OS BacMam, thallium flux, beta subunits, selectivity assay, profiling panel (AID 1259406;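 active = thallium flux through the channel raised or lowered by more than 3 SD from vehicle-only wells, actives on both sides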;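 note: initial slope of Thallos dye fluorescence rise after thallium is added; log ratio against the mean of 0.3% DMSO vehicle wells on the same plate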); settings: U2OS BacMam BK variants, at 30 µM
F380Y/beta1 = assay: as above; settings: U2OS BacMam BK variants, at 30 µM
F380Y/beta2Delta = assay: as above; settings: U2OS BacMam BK variants, at 30 µM
F380Y/beta4 = assay: as above; settings: U2OS BacMam BK variants, at 30 µM
[10] = biological target: Calcium-activated potassium channel subunit alpha-1 (Homo sapiens) + Leucine-rich repeat-containing protein 26 (Homo sapiens) (UniProt Q12791+Q2I0M4); assay: as above; settings: U2OS BacMam BK variants, F380Y/Slo1WT/gamma1, at 30 µM
R275C = assay: as above; settings: U2OS BacMam BK variants, at 30 µM
R275C/beta1 = assay: as above; settings: U2OS BacMam BK variants, at 30 µM
R275C/beta2Delta = assay: as above; settings: U2OS BacMam BK variants, at 30 µM
R275C/beta4 = assay: as above; settings: U2OS BacMam BK variants, at 30 µM
R275C/Slo1WT/beta2 = assay: as above; settings: U2OS BacMam BK variants, at 30 µM
[11] = viability loss with induced miR-34 in A549 – imaging, A549 dox-inducible miR-34, nuclei and caspase counts, primary screen (AID 1347080;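 active = compounds whose cell count with miR-34 switched on is under 0.7 times the count with it off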); settings: A549 miR-34 inducible, Hoechst nuclei count, 48 h
[12] = MELAS cybrid survival, CellTiter-Glo 48 h, stronger effect = higher value
[13] = Rieske KO mouse fibroblast survival, CellTiter-Glo 72 h

Sequence of Calcium-activated potassium channel subunit alpha-1 (Homo sapiens) + Leucine-rich repeat-containing protein 26 (Homo sapiens) (Q2I0M4 whole entry, looked up, one chain of several): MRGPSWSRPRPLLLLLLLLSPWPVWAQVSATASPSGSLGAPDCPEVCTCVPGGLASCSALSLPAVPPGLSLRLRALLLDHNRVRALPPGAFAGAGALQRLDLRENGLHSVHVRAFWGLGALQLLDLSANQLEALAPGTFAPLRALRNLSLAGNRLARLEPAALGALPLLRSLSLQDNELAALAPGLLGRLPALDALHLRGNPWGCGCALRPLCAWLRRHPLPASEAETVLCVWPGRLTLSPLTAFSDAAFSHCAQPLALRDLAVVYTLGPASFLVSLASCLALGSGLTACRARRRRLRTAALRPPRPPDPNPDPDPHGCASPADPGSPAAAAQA

O=C1CN2Cc3c(ccc(Cl)c3Cl)N=C2N1
0.79: normalised cell number ([7]; measured here: mesenchymal TEM4-18 mCherry cell survival)
-0.321 and 0.64 and -0.821: z-score [8, 13]
inactive: parasite load remaining [1] 45.6% and 99.2% and 57.7% | fluorescence ratio [2] 1.06 | inhibition [3] -12.3% | inhibition [4] -7.03% | fluorescence ratio [5] 1.02 | mean signal [6] 210 | red/green cell ratio (normalised) ([7]; actives lie on both sides, counts scaled to control wells, 1 = unselective) 0.92 | z-score [8, 12] -0.241 and 0.475 and -0.0504 | viability ([9]; at 0.000305 µM, OCI-C5x cells, with rucaparib 10 µM, 100% = cells with rucaparib alone) 111% | viability ([9]; at 0.000305 µM, OCI-C5x cells, without rucaparib) 124% | viability ([9]; at 0.00122 µM, OCI-C5x cells, with rucaparib 10 µM, 100% = cells with rucaparib alone) 113% | viability ([9]; at 0.00122 µM, OCI-C5x cells, without rucaparib) 126% | viability ([9]; at 0.00122 µM, OCI-P5x cells, with rucaparib 20 µM, 100% = cells with rucaparib alone) 100% | viability ([9]; at 0.00122 µM, OCI-P5x cells, without rucaparib) 107% | viability ([9]; at 0.00488 µM, OCI-C5x cells, with rucaparib 10 µM, 100% = cells with rucaparib alone) 115% | viability ([9]; at 0.00488 µM, OCI-C5x cells, without rucaparib) 121% | viability ([9]; at 0.00488 µM, OCI-P5x cells, with rucaparib 20 µM, 100% = cells with rucaparib alone) 106% | viability ([9]; at 0.00488 µM, OCI-P5x cells, without rucaparib) 105% | viability ([9]; at 0.0195 µM, OCI-C5x cells, with rucaparib 10 µM, 100% = cells with rucaparib alone) 111% | viability ([9]; at 0.0195 µM, OCI-C5x cells, without rucaparib) 115% | viability ([9]; at 0.0195 µM, OCI-P5x cells, without rucaparib) 103% | viability ([9]; at 0.0781 µM, OCI-C5x cells, with rucaparib 10 µM, 100% = cells with rucaparib alone) 109% | viability ([9]; at 0.0781 µM, OCI-C5x cells, without rucaparib) 107% | viability ([9]; at 0.0781 µM, OCI-P5x cells, without rucaparib) 101% | viability ([9]; at 0.313 µM, OCI-C5x cells, with rucaparib 10 µM, 100% = cells with rucaparib alone) 125% | viability ([9]; at 0.313 µM, OCI-C5x cells, without rucaparib) 118% | viability ([9]; at 1.25 µM, OCI-C5x cells, with rucaparib 10 µM, 100% = cells with rucaparib alone) 123% | viability ([9]; at 1.25 µM, OCI-C5x cells, without rucaparib) 107% | viability ([9]; at 5 µM, OCI-C5x cells, with rucaparib 10 µM, 100% = cells with rucaparib alone) 122% | viability ([9]; at 5 µM, OCI-C5x cells, without rucaparib) 116% | log fold change Tl+ flux (F380Y) -0.00116 | log fold change Tl+ flux (F380Y/beta1) 0.0415 | log fold change Tl+ flux (F380Y/beta2Delta) 0.0342 | log fold change Tl+ flux (F380Y/beta4) 0.00749 | log fold change Tl+ flux [10] -0.00535 | log fold change Tl+ flux (R275C) -0.0701 | log fold change Tl+ flux (R275C/beta1) -0.00554 | log fold change Tl+ flux (R275C/beta2Delta) -0.00347 | log fold change Tl+ flux (R275C/beta4) -0.00682 | log fold change Tl+ flux (R275C/Slo1WT/beta2) -0.00842
99.2% and 69.6% and 96.5%: viability [1]
0.86: normalised cell number ([7]; measured here: epithelial PC-3E GFP cell survival)
active: viability ([9]; at 0.000305 µM, OCI-P5x cells, with rucaparib 20 µM, 100% = cells with rucaparib alone) 98.8% | viability ([9]; at 0.000305 µM, OCI-P5x cells, without rucaparib) 72% | viability ([9]; at 0.0195 µM, OCI-P5x cells, with rucaparib 20 µM, 100% = cells with rucaparib alone) 99.6% | viability ([9]; at 0.0781 µM, OCI-P5x cells, with rucaparib 20 µM, 100% = cells with rucaparib alone) 94% | viability ([9]; at 0.313 µM, OCI-P5x cells, with rucaparib 20 µM, 100% = cells with rucaparib alone) 90.5% | viability ([9]; at 0.313 µM, OCI-P5x cells, without rucaparib) 92.4% | viability ([9]; at 1.25 µM, OCI-P5x cells, with rucaparib 20 µM, 100% = cells with rucaparib alone) 88.3% | viability ([9]; at 1.25 µM, OCI-P5x cells, without rucaparib) 92.2% | viability ([9]; at 5 µM, OCI-P5x cells, with rucaparib 20 µM, 100% = cells with rucaparib alone) 83.7% | viability ([9]; at 5 µM, OCI-P5x cells, without rucaparib) 85.5%

N=c1c(C(N)=O)cc2c(=O)n3ccccc3nc2n1Cc1ccco1
inactive: log fold change Tl+ flux (F380Y) 0.0339 | log fold change Tl+ flux (F380Y/beta1) -0.0185 | log fold change Tl+ flux (F380Y/beta2Delta) 0.0123 | log fold change Tl+ flux (F380Y/beta4) -0.019 | log fold change Tl+ flux [10] -0.0157 | log fold change Tl+ flux (R275C) 0.0321 | log fold change Tl+ flux (R275C/beta1) -0.0587 | log fold change Tl+ flux (R275C/beta2Delta) -0.00823 | log fold change Tl+ flux (R275C/beta4) -0.00879 | log fold change Tl+ flux (R275C/Slo1WT/beta2) 0.0143

CC(=O)NC[C@H]1CN(c2ccc(N3CCOCC3)c(F)c2)C(=O)O1
74.1% and 114%: viability [1]
9600 and 10500: cell count ([11]; measured here: total cells without miR-34 induction)
inactive: parasite load remaining [1] 99.9% and 45% | fluorescence ratio [2] 1.07 | inhibition [3] 6.73% | inhibition [4] 2.21% | fluorescence ratio [5] 1.04 | mean signal [6] 269 | fold change ([11]; stronger effect = lower value, cell number ratio, induced over uninduced) 1.08 and 0.926 | z-score [8, 12] -0.794 and 0.174 | log fold change Tl+ flux (F380Y) 0.0386 | log fold change Tl+ flux (F380Y/beta1) 0.0152 | log fold change Tl+ flux (F380Y/beta2Delta) -0.0137 | log fold change Tl+ flux (F380Y/beta4) -0.01 | log fold change Tl+ flux [10] -0.0237 | log fold change Tl+ flux (R275C) -0.0414 | log fold change Tl+ flux (R275C/beta1) 0.0265 | log fold change Tl+ flux (R275C/beta2Delta) 0.023 | log fold change Tl+ flux (R275C/beta4) 0.00539 | log fold change Tl+ flux (R275C/Slo1WT/beta2) 0.0288
1.57 and 0.639: fold change ([11]; measured here: relative caspase fold change +Dox/-Dox)
10400 and 9730: cell count ([11]; measured here: total cells with miR-34 induction, stronger effect = lower value)
-2.51 and -1.01: z-score [8, 13]
